This is a sample that favours compounds with a hit; in the whole collection about 2.7% have one here.
IP6K1 inhibitor: blocks human inositol hexakisphosphate kinase 1; Q92551; 140,000 tested, 0.81% active; AID 1645851; activity change, % (series mostly up to about 58 µM); IP6K1 kinase, ADP-Glo luminescence, 2 h; stronger effect = lower value; in the data active means activity change below about -25%; further: on the % scale 0 is the no-effect control and ±100 the full control effect
Target sequence (Q92551 whole entry, looked up): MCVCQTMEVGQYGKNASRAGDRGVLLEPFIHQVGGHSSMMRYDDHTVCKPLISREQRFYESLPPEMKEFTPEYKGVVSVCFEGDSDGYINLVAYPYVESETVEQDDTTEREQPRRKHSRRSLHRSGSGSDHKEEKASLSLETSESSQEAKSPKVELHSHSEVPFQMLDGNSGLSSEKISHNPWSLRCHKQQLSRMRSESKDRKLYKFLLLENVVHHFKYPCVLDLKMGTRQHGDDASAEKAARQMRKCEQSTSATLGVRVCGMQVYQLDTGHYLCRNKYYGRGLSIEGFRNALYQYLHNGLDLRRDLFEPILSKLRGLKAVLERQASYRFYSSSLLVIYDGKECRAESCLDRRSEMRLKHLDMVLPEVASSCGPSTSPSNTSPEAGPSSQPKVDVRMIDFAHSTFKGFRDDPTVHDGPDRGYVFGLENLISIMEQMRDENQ
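ADP-Glo luminescence measures ADP made by human IP6K1 during a 2 h RT reaction with ATP/IP6 (mix at 1.3 mM/130 uM); top library doses 57.5 and 19.1 uM final.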
KDM5B inhibitor: inhibitors of human KDM5B histone demethylase | 220,000 tested, 2.6% active | Potency, µM (titrated, usually from 57.7 µM), actives largely listed as inhibitors | Q9UGL1 | AID 1347165 | KDM5B demethylase, FDH-coupled NADH fluorescence (FDH is formaldehyde dehydrogenase); further: potency means the concentration at half of the fitted maximal effect; 0% is about no effect; nearly all actives have a fitted effect of over 70% in size
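Inhibition is measured as reduced NADH fluorescence generation from FDH coupling to formaldehyde release. Truncated KDM5BΔAP at 200 nM final acts on H3K4me3 peptide (12.5 µM in substrate mix) in pH 7.5 HEPES buffer with Tween-20, 30 min, room temperature.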
An asterisk follows results filed as active.

`C=CCNc1nc(-c2ccc3[nH]c(=O)oc3c2)cs1` gave KDM5B inhibitor inactive.
For O=[S+]1([O-])c2cccnc2O[C@@H](COCc2ccccc2)CN1Cc1ccc2c(c1)OCO2 the results were IP6K1 inhibitor 11.
CC(C)CCC(C)NC(=S)Nc1ccc(Cl)cc1 (stereo unspecified) was read as KDM5B inhibitor inactive.
`CC(C)c1noc(-c2cccn3c(CNC(=O)c4c(F)cccc4F)nnc23)n1` gave IP6K1 inhibitor 10 and KDM5B inhibitor 28µM*.
`CN(C)C(=S)SCC(=O)NCCNC(=O)CSC(=S)N(C)C` gave KDM5B inhibitor inactive.
For Cc1nn(-c2ccccc2)c2c1C(C(C)C)N(C1CCN(C(=O)c3ccc(Cl)cc3)CC1)C2=O (stereo unspecified) the results were IP6K1 inhibitor 9.
Cc1ccccc1Cc1noc(-c2nc(-c3ccc4c(c3)OCO4)no2)n1 was read as IP6K1 inhibitor 2 and KDM5B inhibitor 28µM*.
COc1cc(F)ccc1-c1ccnc2nc(C3CCCCC3)nn12 was read as IP6K1 inhibitor -1 and KDM5B inhibitor 28µM*.
`CCOCC1(C)COc2ccc(C(=O)Nc3ccc(OC)nc3)cc2N1` (stereo unspecified) gave IP6K1 inhibitor 3 and KDM5B inhibitor inconclusive.
Cn1c(SCc2ccc(Cl)c3cccnc23)nnc1C(F)(F)F was read as KDM5B inhibitor inactive.
CCCc1noc(-c2ccn3c(CNC(=O)Cc4cccc(F)c4)nnc3c2)n1 was read as IP6K1 inhibitor 11 and KDM5B inhibitor 7.1µM*.
`Cc1cc2c(-c3ccccc3O)nc(-c3c(C)noc3C)cc2[nH]1` gave IP6K1 inhibitor -21 and KDM5B inhibitor 35µM*.
For COc1ccc(CCNC(=O)c2ccc3nnc(-c4cc(C(F)(F)F)cc(C(F)(F)F)c4)n3c2)cc1 the results were IP6K1 inhibitor -9.
For COc1ccc(-c2nc3c(c(=O)[nH]2)CCN(C(=O)COc2ccccc2C)C3)cc1 the results were IP6K1 inhibitor 2 and KDM5B inhibitor 25µM*.
Screening CCc1cccc(CC)c1NC(=O)c1cc2ccccc2oc1=O returned KDM5B inhibitor inactive.
Screening COCCCNc1nc2c(S(=O)(=O)c3ccccc3)nnn2c2ccccc12 returned IP6K1 inhibitor 3 and KDM5B inhibitor 79µM*.
Screening COc1ccc(CC(=O)N[C@@H]2CN(c3ccccn3)C[C@H]2CN(C)C)cc1 returned IP6K1 inhibitor 0 and KDM5B inhibitor 28µM*.
Screening Cc1cccc(C(=O)NCc2nnc3c(-c4nc(C(C)C)no4)cccn23)c1 returned IP6K1 inhibitor -1 and KDM5B inhibitor 28µM*.
Cc1cccc(C)c1NC(=O)Cc1c[nH]c2ccccc12 was read as KDM5B inhibitor inactive.
For O=C(NCc1cccc(Cl)c1)c1nc2cccnc2n(CCc2ccccc2)c1=O the results were IP6K1 inhibitor 22.
CCOc1ccc(-n2c(SCC(=O)N3CCCc4ccccc43)nc3c(c2=O)SCC3)cc1 was read as KDM5B inhibitor inactive.
CN(CC(=O)Nc1cc2[nH]c(=O)[nH]c2cc1Br)Cc1ccccc1N1CCCC1 was read as KDM5B inhibitor inactive.
`C[S+](=O)([O-])c1ccc(-c2nc(C(=O)NCc3ccc(F)cc3)n3ccncc23)cc1` gave IP6K1 inhibitor -14 and KDM5B inhibitor inactive.
For OC(CC#CCN1CCCC1)(c1ccccc1)c1ccc(-c2ccccc2)cc1 (stereo unspecified) the results were KDM5B inhibitor inactive.
`N#Cc1ccc(C(=O)NCc2nnc3ccc(-c4ccc(F)cc4)nn23)cc1` gave IP6K1 inhibitor 45 and KDM5B inhibitor 28µM*.
For CCn1c(C2CCCN(Cc3c(C(=O)O)[nH]c4ccc(C)cc34)C2)n[nH]c1=O (stereo unspecified) the results were IP6K1 inhibitor 16 and KDM5B inhibitor 28µM*.
For CCOC(=O)c1c(C)[nH]c(C(=O)COc2ncnc3sc4c(c23)CCC4)c1C the results were KDM5B inhibitor inactive.
CCOCC1(C)COc2ccc(C(=O)NCc3ccc(F)cc3)cc2N1 (stereo unspecified) was read as IP6K1 inhibitor 9 and KDM5B inhibitor inconclusive.
Screening COC(=O)c1c(C)[nH]c(C(=O)C(C)OC(=O)c2ccc(F)cc2)c1C (stereo unspecified) returned KDM5B inhibitor inactive.
CC(C)CN[C@H]1CO[C@H]2[C@@H]1OC[C@@H]2Nc1nccc(-c2cccs2)n1 was read as IP6K1 inhibitor 13 and KDM5B inhibitor 32µM*.
COc1ccc(NC(=O)N2C[C@@H]3C[C@H](C2)c2ccc(NS(=O)(=O)c4cccc(F)c4)c(=O)n2C3)cc1 was read as IP6K1 inhibitor -7 and KDM5B inhibitor inconclusive.
For COc1ccc(S(=O)(=O)c2nc(-c3ccc(F)cc3)oc2N2CCOCC2)cc1 the results were KDM5B inhibitor inactive.
C[S+](=O)([O-])CCn1ncc2cc(OCc3cccc(-c4cccc(F)c4)c3)ccc21 was read as IP6K1 inhibitor 20 and KDM5B inhibitor inconclusive.
`CCN(CC)CC(=O)N1CCC(C(=O)Nc2ccc(-c3nc4ccccc4o3)cc2)CC1` gave IP6K1 inhibitor 11 and KDM5B inhibitor 28µM*.
Screening Cc1cnc(CC2CCN(C(=O)COc3ccc(F)cc3)CC2)n1Cc1ccccc1 returned IP6K1 inhibitor 23.
For O=c1[nH]c(C2CCCN(Cc3ccc(F)cc3)C2)nn1-c1ccc(Cl)cc1 (stereo unspecified) the results were IP6K1 inhibitor 9 and KDM5B inhibitor inactive.
Screening CCc1noc(-c2cccn3c(CNC(=O)c4ccco4)nnc23)n1 returned IP6K1 inhibitor 19 and KDM5B inhibitor 28µM*.
Screening COc1cccc(-c2cc(C(=O)NCc3cccc(Cl)c3)c3cnn(C)c3n2)c1 returned IP6K1 inhibitor 8.
`O=C(Nc1cccn2nc(C3CCC3)nc12)c1ccc(F)cc1` gave IP6K1 inhibitor 13 and KDM5B inhibitor inactive.
For Cc1nn(-c2ccccc2)c2c1C(C1CC1)N(C1CCN(C(=O)c3ccccc3)C1)C2=O (stereo unspecified) the results were IP6K1 inhibitor 5.
For COCc1ccc2c(c1)c(OC(C)(C)C(=O)N1CC(O)C1)nn2Cc1ccccc1 the results were IP6K1 inhibitor -9 and KDM5B inhibitor inconclusive.
`Cn1cc(CC(=O)N2CCCc3ncc(C(=O)Nc4cccc(Cl)c4)cc32)c2ccccc21` gave IP6K1 inhibitor 14 and KDM5B inhibitor inconclusive.
For COc1ccc(OCC(=O)N2CCCC3(C2)Nc2cccnc2NC3=NC2CCCC2)cc1 (stereo unspecified) the results were IP6K1 inhibitor 17 and KDM5B inhibitor 25µM*.
Screening COCCNC(=S)NCCN(Cc1ccccc1)C(=S)NCCOC returned KDM5B inhibitor inactive.
Screening c1ccc(CN2CCC[C@H]2c2nc(-c3ccc(N4CCOCC4)nc3)no2)cc1 returned IP6K1 inhibitor 1 and KDM5B inhibitor 32µM*.
`O=C(CCC1CCCN(S(=O)(=O)c2ccccc2)C1)N1CCN(c2ccccn2)CC1` (stereo unspecified) gave IP6K1 inhibitor 3 and KDM5B inhibitor 22µM*.
